Compound activity as filed in PubChem BioAssay.
The list is not random: actives were taken first. Their share in the collection is about 7.2%.
Sm TGR inh – blocks Schistosoma mansoni thioredoxin glutathione reductase | Potency, µM (titrated, usually from 114 µM), for the others: top-dose activity change, negative = inhibition, usual class: inhibitors | Q962Y6 | purified TGR, DTNB reduction, TNB absorbance 405 nm | AID 485364 | actives 3% (n = 360,000); note: nearly all actives have a fitted effect of over 60% in size
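TGR 20 nM + NADPH 100 uM (dispensed conc.), cpd preinc 15 min RT; start with NADPH (500 uM addition) then DTNB (15 mM addition). Kinetic TNB absorbance, 405 nm filter. Four-parameter Hill fit across titration.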
HCV inhibitor – blocks hepatitis C virus. Huh7.5.1 HCVcc-Cre infection, luciferase reporter, 44 h. Potency, µM (top dose mostly 41.8 µM), inactives show at the top dose activity change, negative = inhibition, hits mostly inhibitors. actives 3.4% (n = 340,000). AID 651820
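Compounds are dispensed onto cells plated 4 h earlier at 1,000 per well, with HCVcc-Cre virus (about 0.5 moi) added next. Following 44 h of culture, luminescent signal is measured for 15 sec after 15 min with substrate at room temperature.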
FMDV inh – blocks foot and mouth disease virus | FMDV antiviral cell-based qHTS | Potency, µM (doses to about 57.9 µM), for inactives: at the highest dose activity change, negative = inhibition, usual class: inhibitors | actives 1.2% (n = 410,000) | AID 1159524; calls by dose curve; tested in HEK293T cells; note: read-out not given here; nearly all actives have a fitted effect of over 45% in size
Lassa entry inh – Lassa virus entry inhibition. Lassa virus pseudotype entry inhibition, cell reporter. Potency, µM (highest dose often 37.9 µM), inactives show top-dose activity change, negative = inhibition, actives largely listed as inhibitors. actives 1.2% (n = 300,000). AID 540256; calls by dose curve; tested in HEK293 cells; note: nearly all actives have a fitted effect of over 50% in size
RE007 growth inh – less growth of the S. pombe RE007 Vpr strain; S. pombe RE007 Vpr strain, BacTiter-Glo ATP luminescence, 24 h; Potency, µM (series often up to 92.2 µM), for the others: top-dose activity change, negative = less growth, usual class: inhibitors; actives 0.21% (n = 360,000); AID 651644; active = well fitted falling curve with a large enough effect; inconclusive = small, poorly fitted or top-dose-only effect; inactive = no such curve, though single readings can be large or run the other way; note: nearly all actives have a fitted effect of over 50% in size
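Fission yeast strain RE007, carrying one chromosomally integrated HIV-1 vpr copy, was seeded at OD 0.01 in PMG+AL medium with 23 nL pinned compound. After 24 h at 30 °C and 99% humidity, viability was read by BacTiter-Glo luminescence.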
MARV entry inh – Marburg virus entry inhibition | Marburg virus pseudotyped entry inhibition, cell reporter | actives 1.8% (n = 300,000) | AID 540276 | Potency, µM (titrated, usually from 37.8 µM), without a hit: at the top dose activity change, negative = inhibition, most hits filed as inhibitors; calls by dose curve; tested in HEK293 cells
* hit, by the source's call; ? = inconclusive; . = no result given; ! = a repeat was not active; [ ] = remark or other dose. Unless noted, calls come from the whole dose curve; as a rule, active = well fitted curve in the direction sought with a large enough effect; inconclusive = small, poorly fitted or top-dose-only effect, or another doubt; inactive = no such curve, though single readings can be large; an effect the other way counts as inactive or inconclusive. % is set by controls: 0 for no effect and ±100 for the full control effect; potency is the fitted concentration of half-maximal effect.

SMILES	Sm TGR inh	HCV inhibitor	FMDV inh	Lassa entry inh	RE007 growth inh	MARV entry inh
CCOc1ccc(CSCCNC(=S)Nc2ccc(OC)cc2)cc1	-27.0%	10µM*	13.0%	.	-6.2%	.
Cn1c(=O)c(=O)n(C)c2cc(N3CCCC3)c(NC(=O)c3ccccc3F)cc21	2.8%	.	-4.4%	27.3%[46.1 µM]	.	7.5%[46.1 µM]
COc1nc(-c2ccccc2)ncc1S(=O)(=O)c1ccccc1	.	?	-25.6%	-17.7%	-0.3%	-3.1%
Cc1ccc(C#C[C@@H]2C=C[C@H](Oc3ccc4c(c3)OCO4)[C@@H](CO)O2)c(C)c1	.	.	.	.	.	11.5%[14.2 µM]
CCN(CC)c1ccc(-c2n[nH]c(=S)n2-c2ccccc2)cc1	0.5%	11.2µM*	?	?	-6.2%	-5.7%[46.1 µM]
COc1cc2nc(N(C)C)c(CNCc3cccc4ccccc34)cc2c(OC)c1OC	.	.	-24.1%	.	.	.
CCOC(=O)[C@]12Cc3ccc4ccccc4c3[C@H]1N(Cc1ccccc1)C(=O)c1ccccc12	.	.	22.4µM*	.	8.9%	.
CCOc1ccc(OCC(=O)Nc2ccc(S(=O)(=O)Nc3cc(C)on3)cc2)cc1	6.7%	.	4.1%	?	.	-14.1%[46.1 µM]
Cn1nc(C(C)(C)C)cc1C(=O)N1CCCCC1c1cc(C(=O)Nc2ccc(F)c(Cl)c2)no1 (stereo unspecified)	.	.	25.1µM*	.	8.3%	.
CN(C)S(=O)(=O)c1cccc(NC(=O)CCSc2ccc(Cl)cc2)c1	-0.3%	10µM*	0.0%	10µM*	.	?
COc1cc(C(=O)Nc2cccc(NC(=O)c3ccccc3)c2)cc(OC)c1OC	3.6%	?	-2.9%	.	6.8%	.
Cc1cc2cc(C=C(C#N)C#N)c(Cl)nc2cc1C	3.16µM*	-3.1%	?	-5.9%	.	?
Cc1ccc(C)c(-c2cc(C(=O)Nc3cccnc3)c3ccccc3n2)c1	-19.2%	.	0.0%	-6.2%	15.2%	11.2µM*
CCCNC(=O)CCSc1nc(-c2ccc3c(c2)OCO3)cc(C(F)(F)F)n1	6.7%	.	-27.6%	-9.6%[46.1 µM]	.	-13.1%[46.1 µM]
CC(C)CC(=O)/C=C/n1c(=S)oc2ccccc21	6.31µM*	14.1µM*	?	12.8%	-27.5%	-16.0%
COc1cc(CN2CCC(C(=O)NC3CCCC3)CC2)cc(OC)c1O	8.91µM*	5.4%	0.0%	2.1%	-1.0%	0.9%
Fc1ccccc1Oc1nc(-c2ccncc2)nc2ccccc12	-2.9%	0.562µM*	-29.7%	.	-23.3%	.
Cc1cc(=O)oc2cc(NC(=O)c3cc([N+](=O)[O-])ccc3N3CCOCC3)ccc12	4.5%	10µM*	-19.9%	.	-7.7%	?
O=C1C=C(Nc2cccc3cccnc23)c2ccccc2C1=O	31.6µM*	?	28.2µM*	-0.1%[46.1 µM]	-21.6%	?
Cc1ccc(C(CNC(=O)Nc2ccc(Cl)cc2)N2CCN(C)CC2)cc1 (stereo unspecified)	-1.1%	12.6µM*	-17.1%	?	-0.9%	?
O=C(NC1CCCCC1)c1cc(Nc2cccc(C(F)(F)F)c2)nc2ccccc12	11.3%	.	2.9%	?	.	.
O=C(O)COc1cnc2ccccc2n1	-7.1%	12.0%	-2.6%	?	17.5%	-1.1%[46.1 µM]
O=S(=O)(c1ccc(Cl)cc1)c1nnn2c1nc(NCc1cccs1)c1sccc12	2.4%	.	0.0%	-0.1%[46.1 µM]	.	.
CCCNC(=O)C1(C)CCCN(C(=O)c2ccccc2OC(F)(F)F)C1 (stereo unspecified)	.	.	-13.8%	.	-10.5%[18.4 µM]	.
Cc1ccc(C(=O)NCCSc2c[nH]c3ccccc23)cc1C	0.1%	.	-3.5%	17.6%[46.1 µM]	.	?
SMILES	Sm TGR inh	HCV inhibitor	FMDV inh	Lassa entry inh	RE007 growth inh	MARV entry inh
O=C(Nc1cccc(NC(=O)c2ccc(-c3ccc(Br)cc3)o2)c1)c1ccccc1	-22.6%	-14.0%	-9.5%	-0.7%	2.2%	?
C=CCOc1cccc(C2C(C(=O)c3ccc(C)o3)=C(O)C(=O)N2CCN(C)C)c1 (stereo unspecified)	35.5µM*	2.0%	-9.3%	8.1%	5.7%	?
Cc1nnc(NC(=O)c2nc(S(=O)(=O)Cc3ccccc3C)ncc2Cl)s1	25.1µM*	?	25.1µM*	.	-20.1%	.
CCN1C(=O)[C@H]2[C@H]3[C@H](O)[C@H](O)C/C(=N\OCC[C@@H]4C=C[C@H](OC(C)=O)[C@@H](COC(C)=O)O4)[C@@H]3CC[C@H]2C1=O	.	.	.	.	.	-14.6%[14.2 µM]
COc1ccc(CCNC(=O)c2ccc(N(C)S(=O)(=O)c3ccc(C)cc3)cc2)cc1	15.4%	10µM*	?	?	7.6%	-22.1%[46.1 µM]
CCc1ccc(-n2c(=O)c3c4c(sc3n(CC(=O)c3ccc(Br)cc3)c2=O)CCC4)cc1	-12.8%	.	5.6%	-24.9%[46.1 µM]	.	?
CC(=O)c1ccc(F)c(-c2cc(C)cc3c2OC(CNC(=O)c2cnc4ccccn4c2=O)C3)c1 (stereo unspecified)	.	.	16.2%	.	.	.
Cc1ccc(OCCNc2cc(N3CCN(CCO)CC3)ccc2[N+](=O)[O-])cc1C	-9.4%	10µM*	-22.9%	?	0.2%	?
CC(C)OC(=O)CSc1nnc(Cc2ccccc2)n1Cc1ccco1	22.4µM*	-20.2%	-14.1%	-0.8%	5.1%	21.5%
COc1ccc(C(=O)c2ccsc2N)cc1	12.6µM*	-7.5%	30.7%	8.4%	-11.9%	9.4%[46.1 µM]
COc1ccccc1CNC(=O)c1ccc(CS(=O)(=O)c2ccc(C)cc2)o1	35.5µM*	11.8%	-13.1%	.	0.1%	.
Cc1ccccc1C(=O)N1CCN(c2ccc(NC(=S)NC(=O)c3cccs3)cc2)CC1	.	?	-11.9%	.	5.9%	.
CCOC(=O)c1ccc(NC(=O)c2c(NCc3ccc(OC)c(OC)c3OC)sc3c2CCC(C)C3)cc1 (stereo unspecified)	-9.9%	.	-21.4%	10.8%[46.1 µM]	.	.
CCOC(=O)c1cccc(NC(=O)c2cc3sccc3n2Cc2ccc(Cl)cc2)c1	3.3%	.	-2.6%	15.9%[46.1 µM]	.	2.7%[46.1 µM]
CCCCN1C(=O)CC(Sc2ccccc2C(=O)O)C1=O (stereo unspecified)	20µM*	11.4%	18.4%	1.9%	-13.5%	12.0%
CC(C)(C)c1cc(C=C(C#N)C#N)cc(C(C)(C)C)c1O	?	?	3.98µM*!	0.411µM*	-7.8%[18.4 µM]	2.06µM*
C=CCOc1ccc(/C=N/Nc2ccccn2)cc1OC	6.3%	14.1µM*	61.3%	9.0%	-4.3%	?
C=CC[C@@H]1C=C[C@@H](Oc2ccc(OC)cc2)[C@@H](CO)O1	.	.	.	.	.	-14.9%[14.2 µM]
